Experimental data: the supplement of paper PMC6555819

System: VDR:RXRa (NR concentration 270 nM, RXRa partner concentration 90 nM)
Assay: PBM binding z-score (relative to random genomic background probes); higher = stronger binding; sequences stand for … in GC…GCGATTGACAGCGTAGAATGAAGG
Protocol: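 Protein-binding microarray (Agilent 4x180K custom design, double-stranded 60-nt probes: 5' GC cap, 34-nt variable region, 24-nt constant primer region; full probe sequence given). Purified or IVT nuclear receptor:RXRα heterodimers (3:1 NR:RXRα, mostly 270:90 nM) or homodimers were incubated for 1 h in PBS with 2% milk and no ligand, then detected with Alexa488 antibodies. Fluorescence from o1-orientation probes (~5 replicates averaged) was converted to z-scores against 500 random hg19 background probes. Variable regions are seed direct-repeat (DR0–DR5) sites, all their single-nucleotide variants and half-site ablations.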

Row | Sequence | PBM binding z-score
1 | CGTCAAAGTTCAAGGTAACATAACAGAAAGCAGC | 3.63
2 | ACAGACAGGTGAGTGAGGGTAACTCAGCTGGACG | 2
3 | ATCTCTAGTTAAGACTCAGTTCAGTGAAGAACGC | 1.2
4 | CTGGAAAGGTCGGTTGAGGTGAGTATACGGATAA | 2.15
5 | CGTCGAAGGTCATAGGAGGTCAGTGAAGACAGAT | 6.76
6 | TCGAGTAGGTTAGGCGGGGCATTCAGCCAACATA | 1.43
7 | CGTACTGGGCCAAAGGTCATTGATTCCAATGCTC | 5.07
8 | CTACCACGGTGAACAAGGTCGTTGATTACTATTC | 3.47
9 | GTACCAAGGTGAATAGGTCGTTTATGAGTAGGCG | 1.07
10 | CGTCCAAGGTCATAGGAGGTCAGTGCAGACAGAT | 6.74
11 | AGAATGAGGTTACCACAGATCAGGGAAACGCTTG | 1.23
12 | CCGACTGGGGCAAGGCTACCATAACGCACAGCCA | -0.501
13 | AGAATAAGGTTAAGATCAGGGAAACAGAATACAT | 1.14
14 | CCTACTGGGCCACGAAAGGTCACTGATTCAGTGA | 3.77
15 | CCTATTAATTGACCATAAGGGCAACCGAAGCTCG | 0.371
16 | CGTCCCAGGTCAAAGGTCAGTGAAGAGATGACGG | 6.07
17 | TAGCGTAGGTCATGCGGGCCAGTATAGTGTCGGC | 3.33
18 | GCTAGCAGGCCATTCGGGTCACTCAATGACGGGC | 3.27
19 | ATCTCTGGGTAAAGTTCAGTGAAAGATCGATAGA | 1.64
20 | CGAACTAGGTCAAGGACACTGAATCTCCGCACGC | 1.57

Row | Sequence | PBM binding z-score
21 | CGAACGAGGGTATGAGTTGATAGCAAATGCCGAT | -0.175
22 | ATCGAAAGGTCGACGAGGTGGGTATACACCGTTT | 4.34
23 | CAAACTAGGTCAAAAGTCAAAGTCGAGCCAACCA | 2.46
24 | GATACAGGGTCAGCTAGACGCCAGAGTATGGAAA | 2.29
25 | CGGAGTAGGTTATGGGGCATTCAGGCAACGGTGA | 0.00597
26 | CGTCAAAGTTCAAGGAAACGTAACAGAAAGCAGC | 3.29
27 | ACTAGTCGGTCAGCTGAGGTCACACACAATTCGG | 5.12
28 | AGTCCAAGTTCAGGACGAGGTAACGTAAAGCACG | 2.51
29 | AGAATGCGGTTAAGATCAGGGAAACAGAATACAT | -0.269
30 | GCTAGCAGGCCATTTGGGTCACTCACTGACGGGC | 0.766
31 | ATATGTAGGTTAGCTGGGGGCATTCAGACTAGGC | 4.08
32 | AGAACGAAGGCACGCTGAGTTGATAGCAGAGTAG | -0.487
33 | CCTAGCAGGCCAAACTGGGTCACTCAAGGCTTGA | 0.616
34 | TCGAGTAGGTTAGTCGGGGCATTCAGCCAACATA | 2.07
35 | TCTTGTAGATCAATAGAGGTTAAGCAAGTGCGCT | 2.4
36 | GCTATTAGTTGAAAGGGCACCCGAATGATTCTCG | 0.313
37 | GGAACGAGGGCATTCGAGTTGATAGCCTGGCGAT | 3.37
38 | GCTGCTAGGTCAGGTTGGTCAGGTAACGGGTACG | 0.625
39 | CCTATTAGTTGAACATAAGGGCAACCGAAGCTCG | 0.603
40 | TCTTGTAGATCAAAGGTTTAGAAAGCCGAAGCCT | 0.314
